Measurements taken from the supplement of paper PMC6522484.
± gives the standard deviation of the averaged measurements.

What was measured:
DLD1 [1] = test: cell viability (CellTiter-Glo) relative to plate median (fraction of plate median); higher = more viable cells; conditions: 5 µM; treatment time 24 h; reporter: 7TFP
Procedure, shortened: (§1)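 Library compounds, at a final 5 µM, stayed on reporter cells for 24 h. The cells were colorectal cancer lines stably transduced with lentiviral TCF/Wnt firefly luciferase reporters, seeded in 384-well plates 24 h before dosing. Firefly luciferase or CellTiterGlo luminescence from parallel plates was normalised to the plate median in webcellHTS2 (additive, no log transformation), and two independent replicates were averaged.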

HCT116 = test: as above; conditions: 5 µM; treatment time 24 h; reporter: TCF4/Wnt
Procedure, shortened: as §1

SW480 [2] = test: as above; conditions: 5 µM; treatment time 24 h; reporter: 7TFP
Procedure, shortened: as §1

DLD1 [3] = test: TCF/Wnt firefly luciferase reporter signal relative to plate median (fraction of plate median); higher = higher Wnt reporter signal; conditions: 5 µM; treatment time 24 h; reporter: 7TFP
Procedure, shortened: as §1

SW480 [4] = test: as above; conditions: 5 µM; treatment time 24 h; reporter: 7TFP
Procedure, shortened: as §1

Row | Structure (SMILES) | cell viability (DLD1 [1]) | cell viability (HCT116) | cell viability (SW480 [2]) | TCF/Wnt firefly luciferase reporter signal (DLD1 [3]) | TCF/Wnt firefly luciferase reporter signal (SW480 [4])
1 | O=C(/C=C/C=C/c1ccc2c(c1)OCO2)N1CCCCC1 | 1 ± 0.038 | 1.05 ± 0.12 | 1.03 | 1.16 ± 0.18 | 1.08 ± 0.19
2 | COc1c2ccoc2cc2oc(C)cc(=O)c12 | 0.967 ± 0.016 | 0.973 ± 0.12 | 0.92 ± 0.0042 | 0.894 ± 0.012 | 0.986 ± 0.034
3 | CC(=O)CC(=O)CCC(=O)O | 1.02 ± 0.11 | 0.996 ± 0.12 | 0.935 ± 0.033 | 0.844 ± 0.13 | 0.939 ± 0.02
4 | O=C(C=Cc1ccc(O)cc1)c1ccccc1O | 0.926 ± 0.089 | 0.881 ± 0.03 | 1.02 ± 0.028 | 1.06 ± 0.035 | 1.07 ± 0.092
5 | CN(C)[C@@H]1C(O)=C(C(=O)NCN2CCCC2)C(=O)[C@@]2(O)C(O)=C3C(=O)c4c(O)cccc4[C@@](C)(O)[C@H]3C[C@@H]12 | 1.08 ± 0.13 | 1.06 | 1.02 ± 0.014 | 0.858 ± 0.067 | 1.04
6 | CC(=O)O[C@@H]1CO[C@H]2O[C@H]3[C@@H](C(C=O)=C[C@H](O)[C@@H]4C5=C(C(C)C)CC[C@]5(C)CC[C@@]34C)[C@@]2(O)C1=O [Striatal B] | 1 ± 0.17 | 0.89 ± 0.16 | 1.05 ± 0.021 | 1 ± 0.16 | 1.025 ± 0.0071
7 | CCC1(C)CC(=O)NC1=O (stereo not given) | 0.932 ± 0.018 | 1.09 ± 0.021 | 1 ± 0.022 | 1.15 ± 0.11 | 0.865 ± 0.0092
8 | CC(C)c1c(O)ccc2c1CC[C@H]1[C@@](C)(CO)CCC[C@]21C | 1.07 ± 0.057 | 1.03 ± 0.15 | 1.1 ± 0.085 | 1.06 ± 0.19 | 1.04 ± 0.021
9 | COC(C)c1cccc2nc3c(C(=O)O)cccc3nc12 (stereo not given) [Saphenic acid methylether] | 1.03 ± 0.052 | 1.13 ± 0.028 | 1.04 ± 0.028 | 0.907 ± 0.1 | 1.15 ± 0.14
10 | Cc1ccc(/C(=C\CN2CCCC2)c2ccccn2)cc1 | 0.984 ± 0.037 | 0.968 ± 0.088 | 0.945 ± 0.048 | 0.886 ± 0.064 | 0.956 ± 0.091
11 | NCCCS(=O)(=O)O | 0.999 ± 0.044 | 0.993 ± 0.052 | 0.974 ± 0.011 | 0.969 ± 0.14 | 1.11 ± 0.05
12 | COc1cc2c(cc1-c1coc3c4c(c(OC)cc3c1=O)OC(C)(C)C=C4)OCO2 | 0.998 ± 0.017 | 1.06 ± 0.014 | 0.986 ± 0.018 | 0.892 ± 0.014 | 0.938 ± 0.0099
13 | O=c1cc(-c2cccc(O)c2)oc2ccc(O)cc12 | 1.05 ± 0.09 | 0.98 ± 0.0057 | 1 ± 0.036 | 1.19 ± 0.16 | 1.19 ± 0.14
14 | O=C1CN(/N=C/c2ccc(-c3ccc([N+](=O)[O-])cc3)o2)C(=O)N1 | 0.999 ± 0.044 | 0.9895 ± 0.005 | 0.97 ± 0.018 | 1 ± 0.042 | 1.02 ± 0.014
15 | CCC(CCC(C)C1CCC2C3CCC4CC(O)CCC4(C)C3CCC12C)C(C)C (stereo not given) | 1.11 ± 0.057 | 1.06 ± 0.021 | 1.06 ± 0.021 | 1.23 ± 0.078 | 1.01 ± 0.015
16 | Cn1c(=O)c2c(ncn2C)n(C)c1=O | 0.899 ± 0.05 | 0.953 ± 0.081 | 0.952 ± 0.0014 | 0.981 ± 0.11 | 1.01 ± 0.04

Row | Structure (SMILES) | cell viability (DLD1 [1]) | cell viability (HCT116) | cell viability (SW480 [2]) | TCF/Wnt firefly luciferase reporter signal (DLD1 [3]) | TCF/Wnt firefly luciferase reporter signal (SW480 [4])
17 | O=C1N=C(O)NC1(c1ccccc1)c1ccccc1 | 1.06 ± 0.05 | 0.957 ± 0.015 | 1.005 ± 0.0071 | 1.08 ± 0.021 | 1.08 ± 0.021
18 | O=C(O)CCNC(=O)c1ccccc1 | 1.04 ± 0.035 | 1.035 ± 0.0071 | 1 ± 0.026 | 0.972 ± 0.0099 | 1.005 ± 0.0071
19 | Cc1c2oc3c(C)ccc(C(=O)N[C@@H]4C(=O)N[C@H](C(C)C)C(=O)N5CCC[C@H]5C(=O)N(C)CC(=O)N(C)[C@@H](C(C)C)C(=O)O[C@@H]4C)c3nc-2c(C(=O)N[C@@H]2C(=O)N[C@H](C(C)C)C(=O)N3CCC[C@H]3C(=O)N(C)CC(=O)N(C)[C@@H](C(C)C)C(=O)O[C@@H]2C)c(N)c1=O | 1.06 ± 0.071 | 0.601 ± 0.18 | 1.31 ± 0.035 | 0.612 ± 0.11 | 0.802 ± 0.039
20 | CCCOc1ccc(C(=O)OCCN(CC)CC)cc1N | 0.9545 ± 0.0064 | 0.994 ± 0.051 | 0.95 ± 0.038 | 0.97 ± 0.057 | 1.095 ± 0.0071
21 | CC[C@H](/C=C/[C@@H](C)[C@H]1CC[C@H]2[C@@H]3CC=C4C[C@@H](O)CC[C@]4(C)[C@H]3CC[C@]12C)C(C)C | 1.04 ± 0.096 | 1.14 ± 0.14 | 1.03 | 1.05 ± 0.014 | 1 ± 0.066
22 | COC(=O)C[C@H]1C2(C)CC34OC5(C)O[C@@]6([C@H](OC(C)=O)C(OC(C)=O)[C@]7(C)C(/C(=C(/O)C(C)C)C(=O)O[C@H]7c7ccoc7)[C@@]6(O5)[C@H](OC(C)=O)[C@@]3(O)C2OC(=O)C(C)C)[C@]14C (stereo not given in full) | 1.02 ± 0.021 | 0.959 ± 0.1 | 1.01 ± 0.021 | 1.05 ± 0.14 | 1.08
23 | CCCC(=O)Nc1ccc(OCC(O)CNC(C)C)c(C(C)=O)c1 (stereo not given) | 0.942 ± 0.11 | 0.966 ± 0.019 | 0.876 ± 0.1 | 0.957 ± 0.12 | 1.01 ± 0.035
24 | N[C@@H]1CONC1=O | 1.04 ± 0.11 | 1.05 ± 0.035 | 1.04 ± 0.061 | 1.05 ± 0.028 | 0.969 ± 0.21
25 | CC1(C)CC2C1CCC1(C)OC2(C)CCC1O (stereo not given) | 1.045 ± 0.0071 | 1.1 ± 0.014 | 1.06 ± 0.028 | 1.02 ± 0.036 | 0.994 ± 0.094
26 | COC(=O)C[C@H]1C(C)(C)C(=O)[C@@H]2CC3=C(CC[C@]4(C)C3=CC(=O)O[C@H]4c3ccoc3)[C@@]1(C)C2=O | 0.96 ± 0.032 | 0.979 ± 0.058 | 0.944 ± 0.018 | 0.782 ± 0.35 | 0.954 ± 0.029
27 | O=c1oc2c(O)c(O)cc3c(=O)oc4c(O)c(O)cc1c4c23 | 1.03 ± 0.028 | 1.125 ± 0.0071 | 1.11 ± 0.028 | 0.971 ± 0.055 | 1.045 ± 0.0071
28 | COc1ccc2c(c1)c(CC(=O)OCC(=O)O)c(C)n2C(=O)c1ccc(Cl)cc1 | 0.935 ± 0.073 | 0.885 ± 0.082 | 0.952 ± 0.04 | 1.05 ± 0.16 | 1.07 ± 0.028
29 | CC(=O)O[C@@H]1CC(=O)[C@@]2(C)C(CC(=O)[C@]3(C)C2CC[C@@]2(C)[C@H](c4ccoc4)OC(=O)C4OC423)C1(C)C (stereo not given in full) | 1.025 ± 0.0071 | 1.025 ± 0.0071 | 0.981 ± 0.0057 | 0.986 ± 0.12 | 1.05 ± 0.098
30 | O=C(O)C1=CCCNC1 | 1.01 ± 0.061 | 1.01 ± 0.037 | 1 ± 0.013 | 1.13 ± 0.028 | 1.04 ± 0.16
31 | C[N+](C)(C)CCOP(=O)(O)OP(=O)([O-])OC[C@H]1O[C@@H](n2ccc(N)nc2=O)[C@H](O)[C@@H]1O | 0.923 ± 0.1 | 0.942 ± 0.016 | 1.01 ± 0.017 | 1.01 ± 0.096 | 1.04 ± 0.028
